This passage reports inhibition results from PubChem BioAssay AID602124 (The Scripps Research Institute Molecular Screening Center, 2011).

Among all 1,300 compounds or so, about 630 (48%) were called active. No stated cut-off is given here; in the data, active means inhibition above about 6.5%; inactive means the rest. So high a share suggests a set chosen from earlier hits. Many of the other results were omitted from the sample, so actives are more common in it than they were.

Chain of Tyrosine-protein kinase ABL1 (Homo sapiens) + Ras and Rab interactor 1 (Homo sapiens) (P00519 whole entry, looked up): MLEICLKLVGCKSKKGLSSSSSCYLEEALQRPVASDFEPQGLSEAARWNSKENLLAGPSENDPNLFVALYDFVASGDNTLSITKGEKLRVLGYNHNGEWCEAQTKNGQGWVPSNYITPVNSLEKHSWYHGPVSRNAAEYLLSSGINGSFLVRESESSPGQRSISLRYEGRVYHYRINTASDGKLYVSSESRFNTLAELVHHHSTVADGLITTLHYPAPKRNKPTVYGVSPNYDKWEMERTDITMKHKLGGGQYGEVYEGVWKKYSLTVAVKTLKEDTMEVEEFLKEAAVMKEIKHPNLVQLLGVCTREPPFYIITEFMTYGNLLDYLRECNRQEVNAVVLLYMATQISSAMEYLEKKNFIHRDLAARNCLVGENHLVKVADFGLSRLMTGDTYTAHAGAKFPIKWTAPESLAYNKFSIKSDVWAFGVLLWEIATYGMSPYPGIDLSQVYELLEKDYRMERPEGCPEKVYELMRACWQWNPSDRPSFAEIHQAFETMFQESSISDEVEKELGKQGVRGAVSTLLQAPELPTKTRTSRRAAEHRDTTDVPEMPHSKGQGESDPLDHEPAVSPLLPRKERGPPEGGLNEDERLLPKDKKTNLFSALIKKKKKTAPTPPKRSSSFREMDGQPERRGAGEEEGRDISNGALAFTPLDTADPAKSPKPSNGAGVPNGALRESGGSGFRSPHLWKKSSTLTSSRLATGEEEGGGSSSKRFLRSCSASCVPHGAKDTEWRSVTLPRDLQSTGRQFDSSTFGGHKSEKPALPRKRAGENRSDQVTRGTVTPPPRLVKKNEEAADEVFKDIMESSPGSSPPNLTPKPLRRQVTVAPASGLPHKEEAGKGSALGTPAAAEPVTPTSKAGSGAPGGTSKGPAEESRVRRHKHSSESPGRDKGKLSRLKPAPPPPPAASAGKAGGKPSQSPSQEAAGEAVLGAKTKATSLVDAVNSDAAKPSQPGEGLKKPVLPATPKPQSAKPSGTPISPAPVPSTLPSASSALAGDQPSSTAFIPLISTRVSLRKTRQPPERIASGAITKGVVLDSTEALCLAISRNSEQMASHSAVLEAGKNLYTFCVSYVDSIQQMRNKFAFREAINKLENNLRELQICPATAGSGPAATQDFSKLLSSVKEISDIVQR
Chain of Tyrosine-protein kinase ABL1 (Homo sapiens) + Ras and Rab interactor 1 (Homo sapiens) (Q13671 whole entry, looked up): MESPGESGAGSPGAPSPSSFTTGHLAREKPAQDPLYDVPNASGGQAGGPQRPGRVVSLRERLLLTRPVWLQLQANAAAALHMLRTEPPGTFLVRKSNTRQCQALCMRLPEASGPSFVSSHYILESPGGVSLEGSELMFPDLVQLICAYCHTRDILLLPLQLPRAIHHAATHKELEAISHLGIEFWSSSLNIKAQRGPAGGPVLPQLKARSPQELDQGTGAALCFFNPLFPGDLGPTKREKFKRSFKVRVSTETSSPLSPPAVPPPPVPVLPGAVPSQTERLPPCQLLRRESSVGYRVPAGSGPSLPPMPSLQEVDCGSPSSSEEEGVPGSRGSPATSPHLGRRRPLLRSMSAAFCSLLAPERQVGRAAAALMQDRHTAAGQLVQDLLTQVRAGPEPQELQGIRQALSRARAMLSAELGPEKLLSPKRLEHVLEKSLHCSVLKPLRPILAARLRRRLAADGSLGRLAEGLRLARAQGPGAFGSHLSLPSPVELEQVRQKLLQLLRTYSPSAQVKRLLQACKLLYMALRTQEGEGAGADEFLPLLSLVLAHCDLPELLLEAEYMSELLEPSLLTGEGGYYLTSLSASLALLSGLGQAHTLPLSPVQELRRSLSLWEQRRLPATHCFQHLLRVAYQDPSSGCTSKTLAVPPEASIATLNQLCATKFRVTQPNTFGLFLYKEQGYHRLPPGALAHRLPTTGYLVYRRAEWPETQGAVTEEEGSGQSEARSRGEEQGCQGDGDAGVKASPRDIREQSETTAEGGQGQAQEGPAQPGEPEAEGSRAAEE

The assay addresses Tyrosine-protein kinase ABL1 (Homo sapiens) + Ras and Rab interactor 1 (Homo sapiens) (UniProt P00519+Q13671). The experiment in a line: Rin1-Abl binding inhibitor retest, confirmation, biochemical, TR-FRET (AID 602124). Particulars: purified proteins, at 7.35 µM, active compounds read high. Background: In TR-FRET formats the signal depends on donor and acceptor labels being close together.
Broadly, the inhibition is how much of the control response was suppressed. `CSCCC(c1nnnn1C(C)(C)C)N1CCC(n2c(=O)[nH]c3ccccc32)CC1` (stereo unspecified): the inhibition is 16.5% (active).
